Screens from PubChem BioAssay.
Most compounds without a hit are left out; they make up all but 0.97% or so of the library.
Eya2 inh – qHTS Assay for Inhibitors of the Phosphatase Activity of Eya2; 330,000 compounds, 0.006% hits; AID 488837, 2010; Potency, µM (doses to about 76.9 µM), inactives show top-dose activity, negative = inhibition, hits mostly inhibitors; recombinant Eya2, OMFP fluorescence dephosphorylation (OMFP is methylfluorescein phosphate); Protein phosphatase EYA2 (Homo sapiens), O00167; active means well fitted inhibition curve with a large enough effect; inconclusive means small, poorly fitted or top-dose-only effect, or effect the other way; further: potency means the concentration at half of the fitted maximal effect
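Eya2 protein (added as 0.2 uM solution) was preincubated with compound for 10 min at ambient temperature in 50 mM HEPES pH 7.5, 50 mM NaCl, 5 uM MgCl2, 0.05% BSA, 1 mM DTT. OMFP (added at 50 uM) then reacted 10 min; fluorescence read at 485/525 nm.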
PI4K2A inh – qHTS for small molecular inhibitors of PI4K2A; Phosphatidylinositol 4-kinase type 2-alpha (Homo sapiens), Q9BTU6; purified PI4K2A, ADP-Glo luminescence, 1 h; active compounds read low; activity change, negative = inhibition, % at 76.9 µM; 420,000 compounds, 0.13% hits; AID 1346378, 2018; in the data active means activity change below about -50%; inconclusive means mostly about -30% to -49%;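 further: -100% = wells without enzyme as full effect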
Target sequence (Q9BTU6 whole entry, looked up): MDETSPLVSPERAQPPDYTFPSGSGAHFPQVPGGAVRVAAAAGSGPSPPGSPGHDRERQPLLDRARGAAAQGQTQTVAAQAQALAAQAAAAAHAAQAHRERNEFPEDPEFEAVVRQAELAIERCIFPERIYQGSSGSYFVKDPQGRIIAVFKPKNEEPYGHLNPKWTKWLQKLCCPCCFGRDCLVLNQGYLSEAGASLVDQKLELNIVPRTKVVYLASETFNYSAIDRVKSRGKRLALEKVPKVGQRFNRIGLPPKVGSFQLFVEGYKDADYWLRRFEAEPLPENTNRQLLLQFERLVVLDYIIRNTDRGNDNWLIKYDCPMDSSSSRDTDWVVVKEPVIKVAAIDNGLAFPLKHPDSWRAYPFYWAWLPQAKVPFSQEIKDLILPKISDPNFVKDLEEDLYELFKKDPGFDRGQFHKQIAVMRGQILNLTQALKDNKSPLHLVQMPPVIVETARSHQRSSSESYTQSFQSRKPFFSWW
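PI4K2A activity was measured by ADP-Glo luminescence: enzyme (4 ug/mL stock) and phosphatidylinositol (1.2 mM stock) in Tris pH 7.5/MgCl2/EGTA/Triton X-100 buffer were reacted with ATP (300 microM stock) for one hour at ambient temperature.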
CCT chaperon mod – High-Throughput Screening for Modulators of Cytosolic Chaperonin Activity. purified chaperonin ATPase assay, HTRF ADP detection, 30 min. activity change, % (concentration not given with the values), hits read low. 360,000 compounds, 0.3% hits. AID 651819, 2012; in the data active means activity change below about -30%
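TRiC (40 or 20 nM final, by batch activity) in 30 mM Tris pH 7.4, 100 mM KCl, 5 mM MgCl2, 1 mM DTT was treated with compound at 76 uM single dose, then 10 uM ATP, 30 min at 37 °C. ADP was read by HTRF Transcreener.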
CtBP-E1A blk – qHTS Assay for Inhibitors of the CtBP/E1A Interaction. AID 651724, 2012. activity change, % (concentration not given with the values). 340,000 compounds, 0.49% hits. AlphaScreen GST-E1A/His-CtBP binding, 1536-well; active compounds read low
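In 5 uL wells, 23 nL compound meets equimolar GST-E1A and His-CtBP (5X stock 125 nM each) for 2 h, 37 °C. Beads (5X, 50 ug/mL) then 1 h, 37 °C, dark.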
Six1-Eya2 inh – qHTS Assay for Inhibitors of the Six1/Eya2 Interaction. AID 651725, 2012. 360,000 compounds, 0.56% hits. AlphaScreen GST-Six1/His-Eya2 binding, biochemical; active compounds read low. activity change, % (concentration not given with the values). Homeobox protein SIX1 (Homo sapiens) + Protein phosphatase EYA2 (Homo sapiens), …
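Compounds are tested against tagged Six1 and Eya2 proteins bridged by glutathione donor and nickel acceptor beads; after a one-hour incubation at 37 °C without light, AlphaScreen emission is recorded.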
Numbers without * were called inactive; ? = inconclusive; . = not tested or not shown; ! = not active in a repeat. Unless noted, no stated cut-off is given here; in the data, active means activity change below about -65%; inconclusive means mostly about -30% to -63%; inactive means weaker than that. Unless noted, on the % scale 0 is the no-effect control and ±100 the full control effect.

SMILES	Eya2 inh	PI4K2A inh	CCT chaperon mod	CtBP-E1A blk	Six1-Eya2 inh
COc1cc(/C=N/N2C(=O)CSC2=S)ccc1O	2%	-10	-2	?	-23
COc1ccccc1NC(=O)c1c(C)nn(-c2ccccc2)c1Cl	-20%	-1	-1	.	-2
CC(C)(C)c1ccc(-c2nnc(SCC(=O)Nc3ccccc3-c3ccccc3)n2Cc2ccco2)cc1	.	-10	.	.	.
CN(C)CCCN(C(=O)COc1ccc(Cl)cc1)c1nc2cc3c(cc2s1)OCO3	0%	-3	-35*	-23	-17
CCS(=O)(=O)N1CCCc2cc(C(=O)Nc3cc([N+](=O)[O-])ccc3C)ccc21	.	0	.	.	.
CCN(CC)CCn1c2ccccc2c(=O)c2c(O)ccc(O)c21	.	-13	-2	0	-69*
COc1ccc(OC)c(CCNC(=O)c2cnn(-c3ccccc3)c2-n2cccc2)c1	.	-4	.	.	.
O=C(COC(=O)/C=C/c1ccc(Cl)cc1)Nc1cccc(S(=O)(=O)NC2=NCCCCC2)c1	-14%	-1	1	-84*	-7
C/C(=N\NC(=O)c1ccccn1)c1ccc(Cl)cc1	-16%	-4	-1	-14	-16
COc1ccc(OC)c(C(=O)c2c(N)c(-c3nc(-c4ccc(C)c(C)c4)cs3)c3ccccn23)c1	.	-3	.	.	.
Cc1sccc1Br	.	2	.	.	.
COc1cccc(CNC(=O)c2c[nH]n3c(=O)c(Cl)c(C)nc23)c1	-3%	5	-2	-76*	-84*
O=C(CCS(=O)(=O)c1ccc2c(c1)NC(=O)CO2)NCc1ccccc1	4%	-3	-64*	0	-2
CC(C)(C)c1ccc(-c2cn(C[C@H](Cc3ccccc3)n3c(=O)c4ccccc4n3Cc3ccccc3)nn2)cc1	.	1	.	.	.
COc1ccc(Cc2nnc(NC(=O)CSc3ccc(C)cc3)s2)cc1	0%	5	-41*	1	-8
CCCCN(C)CCCNC(=O)c1cn(CC)c2ccc(S(=O)(=O)N3CCc4ccccc4C3)cc2c1=O	-1%	3	-59*	-3	-5
C/C(=N\NC(=O)c1c[nH]c2ccccc12)c1ccc(C)o1	20%	-1	1	-86*	-79*
COC(=O)NCC(c1ccco1)N1CCN(c2ccc(OC)cc2)CC1 (configuration not stated)	6%	1	0	9	10
NC1=NC2(CCCCC2)N=C(Nc2ccc(F)cc2F)N1	-3%	2	1	-3	0
COc1ccc(C(=O)C[n+]2ccc3c(c2)nc(-c2ccccc2)n3C)cc1	-1%	-7	-36*	-12	2
CCCCC(CC)CNC(=O)CC(C)OC(=O)CCC(=O)O (configuration not stated)	.	1	.	.	.
O=C(NCCCCc1ccccc1)C1CC(c2cccc(F)c2)=NO1 (configuration not stated)	-6%	-3	-34*	5	3
CN(C)S(=O)(=O)c1cccc(NC(=S)N/N=C/c2cc(Br)ccc2O)c1	-12%	8	-6	-94*	-88*
COC(=O)c1cc(Cl)ccc1OC	.	3	.	.	.
Cc1cccc(C)c1OCC(=O)Nc1ccccc1C(F)(F)F	1%	-3	-38*	23	12
SMILES	Eya2 inh	PI4K2A inh	CCT chaperon mod	CtBP-E1A blk	Six1-Eya2 inh
CCCCNc1c(-c2cc3ccccc3o2)nc2nc(C)cc(C)n12	.	4	-1	-10	9
CC1=C(c2ccc(C)c(C)c2)S(=O)(=O)N=C1N1CCC(C(=O)N2CCC(C)CC2)CC1	.	0	.	.	.
S=C(Nc1ccc(Cl)cc1)c1nc2ccccc2[nH]1	-19%	7	0	?	-73*
O=C(c1ccco1)N1CCN(C(=O)c2cc(-c3ccccn3)nc3ccc(Cl)cc23)CC1	-17%	-3	-1	-92*	-87*
CC(C)(C)OC(=O)N1CCC(c2c(C(=O)Nc3ccc4c(c3)OCCO4)cnn2-c2ccccc2)CC1	.	0	.	.	.
CN(C)CCOC(c1ccc(Cl)cc1)c1ccccn1 (configuration not stated)	5%	3	-51*!	24	17
O=S(=O)(c1ccc(F)cc1)N(CC(O)Cn1c2ccccc2c2ccccc21)c1ccccc1 (configuration not stated)	.	-1	.	.	.
CCc1ccccc1NC(=O)Cn1c(=O)n(Cc2ccco2)c(=O)c2ccccc21	.	-18	.	.	.
Nc1ccc2nc(-c3ccccn3)[nH]c2c1	-1%	-14	1	-70*	-75*
CCOc1ccc(NC(=O)c2cc(F)c(F)cc2Cl)cc1OCC	4%	4	-2	-97*	-6
Cc1c(C(=O)Oc2ccc(-c3cnc4ccccc4n3)cc2)cccc1[N+](=O)[O-]	4%	6	-1	-1	-9
COc1cccc(/C=N/NC(=O)C(=O)Nc2ccccc2OC(F)(F)C(F)F)c1O	-11%	0	-2	-73*	-86*
O=C(NCc1ccccc1)C(=O)Nc1ccc2nc3n(c(=O)c2c1)CCCCC3	.	0	.	.	.
CCc1cc(S(=O)(=O)O)c2cc(C(C)C)cccc1-2	.	0	.	.	.
CC(C)(C)C(=O)CSc1nc2ccsc2c(=O)n1Cc1ccccc1Cl	.	-9	.	.	.
Cc1cc(CCCOc2c(C)cc(-c3noc(C(F)(F)F)n3)cc2C)on1	.	-1	.	.	.
N=c1nc2n(cc1F)C1OC(CO)C(O)C1O2 (configuration not stated)	.	5	-48*	-5	8
Cc1occc1-c1nnc(SCC(N)=O)n1Cc1ccccc1	6%	3	-3	-5	-1
CCCCCCCCOc1ccccc1C(=O)Nc1ccc(C(=O)OCC[N+](C)(CC)CC)cc1	.	-4	.	.	.
Cc1cc(N(C)C)ccc1N=Nc1ccc(N)cc1	.	-3	1	-74*	-77*
CN1CCN(c2ccc(-c3cc(O)c4ncccc4c3)cc2)CC1	-17%	.	.	.	.
O=C(O)CN(CC(=O)O)CC(=O)O	.	-1	-1	-96*	-73*
COc1ccc(N=Nc2cc(-c3ccccc3)ccc2O)cc1	0%	-1	1	-69*	?
Clc1ccc(-c2cnnc(-c3ccccn3)n2)cc1	17%	1	-6	-84*	-86*
O=C(COc1c(Br)cc(Br)c2cccnc12)N1CCCCC1	-5%	-5	-1	-7	-12
